Some of the results follow. Active and inactive are the calls of the source.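 The calls were made as follows: active = proliferation increase above 40% at any of the four tested concentrations; inactive = the rest.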
Assay: inducers of beta-cell proliferation in MIN6, confirmation, MIN6 cells, mouse (AID 463095)
Conditions: ATPlite luminescence, 48 h, cells kept in 0.2% serum, scaled between 0.2% and 10% serum; series mostly up to 50 µM

SMILES	outcome
Cc1ccccc1NC(=S)NNC(=O)c1cccc(Br)c1	inactive
CC(=O)c1cnc(-c2ccccc2)s1	inactive
COc1cccc(CNC(=O)CCC2CCCN(C(=O)c3ccoc3C)C2)c1 (stereo unspecified)	inactive
COc1cccc(CNC(=O)C2CCCN(c3ncnc4c3nc3n4CCCCC3)C2)c1 (stereo unspecified)	inactive
CN(Cc1ccc(F)cc1Cl)S(=O)(=O)c1cccs1	inactive
CC(=O)OC(C(=O)NC1CCCCC1)c1ccccc1 (stereo unspecified)	inactive
O=C1c2ccccc2S(=O)(=O)c2cc(N3CCN(c4ccccn4)CC3)ccc21	inactive
COc1ccccc1OCc1ccc(C(=O)N2CCN(C)CC2)o1	inactive
COc1ccc(-c2nnn(Cc3nc(N)nc(N4CCCCC4)n3)n2)cc1	inactive
Cc1cc(NC(=O)c2ccco2)c(=O)n(Cc2c(F)cccc2Cl)c1	inactive
O=C(CSc1nc2ccccc2[nH]1)N/N=C/C=C\c1ccccc1[N+](=O)[O-]	inactive
S=C(Nc1cccc(Cl)c1)Nc1ccc2cn[nH]c2c1	inactive
Cc1nn(C(C)C(=O)NCCC2=CCCCC2)c(=O)c2nn(-c3ccccc3)c(C)c12 (stereo unspecified)	inactive
O=C(NNC(=S)NCc1ccccc1)c1ccc(OC(F)F)cc1	inactive
CCCNC(=O)CCn1nc(-c2ccccc2)c2ccccc2c1=O	inactive
CC1(C)C2CC=C(/C=N/NC(=O)C3CC3)C1C2 (stereo unspecified)	inactive
CC(=O)c1cccc(NC(=O)COc2ccc(S(=O)(=O)N3CCOCC3)cc2)c1	inactive
Cn1cc(CN2CCC(C(O)CCc3ccccc3)CC2)c(-c2ccccc2F)n1 (stereo unspecified)	inactive
N#Cc1cccc(CN2CCC(=O)N([C@H](CO)c3ccccc3)CC2)c1	inactive
Cc1cc(NC(=O)CSc2nc3ccccc3n2CC(C)C)no1	inactive
COCCNc1nc(-c2ccccc2)nc2c1oc1ccccc12	inactive

— PubChem BioAssay AID463095 (Sanford-Burnham Center for Chemical Genomics, 2010)
